The sample as a whole holds a higher share of hits than the screen did.
RBX1-CUL1 inh: inhibitors of human ROC1-CUL1 ubiquitin ligase activity. E3 ubiquitin-protein ligase RBX1 (Homo sapiens) + Cullin-1 (Homo sapiens), P62877+Q13616. in vitro K48 di-Ub FRET, acceptor:donor ratio, 45 min. inhibition, % at 10 µM. 140,000 compounds, 0.6% hits; in the data active = inhibition above about 25%
* hit, by the source's call.

SMILES	RBX1-CUL1 inh
O=C1c2cc(S(=O)(=O)O)ccc2C(=O)c2c(Cl)cccc21	-2.7
Cc1nc(CN2CCN(C(=O)CCN3Cc4ccccc4OC(c4ccccc4F)C3)CC2)cs1 (configuration not stated)	-4.3
COc1ccc(/C=C2/C(=O)NN(c3ccc(Br)cc3)C2=O)cc1	7.0
c1ccc2oc(SCCCCCCSc3nc4ccccc4o3)nc2c1	-4.9
Cc1cccc(N2NC(=O)/C(=C/c3ccccc3)C2=O)c1	-8.7
O=C(NCCC1COc2ccccc2O1)Nc1ncn[nH]1 (configuration not stated)	1.9
CCc1ccc(-c2nc3cc(NC(=O)/C=C\c4ccco4)ccc3o2)cc1	5.7
C=CCOc1ccc(C2C(C(=O)OCC)=C(C)N=c3s/c(=C\c4cc(I)c(O)c(OC)c4)c(=O)n32)cc1 (configuration not stated)	37.0*
O=C1NC(=S)NC(=O)C1=Cc1cc2c(cc1Cl)OCO2	2.7
C#CCOc1cc(Br)c(/C=C2/C(=O)N(c3cccc(C(=O)O)c3)N=C2c2ccccc2)cc1OC	89.6*
Cc1cc(C(=O)O)ccc1-c1ccc(/C=C2\SC(=O)N(CC(=O)N3CCOCC3)C2=O)o1	0.1
Cc1ccc2c(c1)-c1c(ssc1=Nc1ccc(O)cc1)C(C)(C)N2	3.8
Cc1ccc2c(CC(=O)Nc3ccc(S(=O)(=O)N4CCCCC4)cc3)coc2c1C	0.6
O=C1C(=C/C=C/c2ccccc2Cl)C(=O)N(c2ccccc2)C(=S)N1c1ccccc1	9.1
CCOC(=O)c1ccc(N2C(=O)c3ccc(C(=O)Nc4ccc(O)cc4C(=O)O)cc3C2=O)cc1	69.2*
O=C1NN(c2ccc(I)cc2)C(=O)/C1=C\c1ccccc1	2.6
CC(/C=C1\SC(=S)N(c2cccc(C(=O)O)c2)C1=O)=C\c1ccccc1	65.9*
CC1=C(C(=O)Nc2ccccc2)C(c2ccc(Cl)cc2Cl)NC(=O)N1C (configuration not stated)	0.0
O=C(c1ccccc1)C1CCCN(C(=O)CCn2nnnc2CN2CCOCC2)C1 (configuration not stated)	6.6
O=C(CN1C(=O)CSc2ccc(S(=O)(=O)N3CCCC3)cc21)NCc1ccccc1Cl	3.5
O=C(COc1cccc2ccccc12)Nc1ccc(Cl)cc1C(=O)O	25.4*
CCCCn1c(NCc2ccc(N(CC)CC)cc2)nc2ccccc21	-10.5
CCOC(=O)C1C(C)=NC2=C(C(=O)CCC2)C1c1cccc(Cl)c1 (configuration not stated)	13.0
COc1ccc(OC)c2c1C(=O)c1ccccc1-2	-1.2
COCCN1C(=O)CC(CC(=O)N2CCCC(c3ccccc3)CC2)(c2cccc(OC)c2)C1=O (configuration not stated)	1.7
SMILES	RBX1-CUL1 inh
COc1ccc(/C=N/n2c(COc3ccccc3C)nc3ccccc3c2=O)cc1	-3.5
NN1C(=O)/C(=C\c2ccc(O)cc2)SC1=S	6.7
O=C(O)c1cc2c3c(c1)C1C=CCC1C(c1ccccc1Cl)N3CC1CC=CC21 (configuration not stated)	100.7*
CC(C)CCN(C)c1ccc(/C=C2/C(=O)NN(c3ccc(Br)cc3)C2=O)cc1	-0.2
O=C1c2ccccc2C(=O)c2c1nnn2Cc1ccc(F)cc1	13.2
O=C1CC(N2CCN(c3cccc(C(F)(F)F)c3)CC2)C(=O)N1c1cc(Cl)cc(Cl)c1 (configuration not stated)	-6.7
CCCCCCCCSCCn1nnc2ccccc21	-4.3
CN1CC=C2C(C#N)C(=N)C(C#N)(C#N)[C@H](c3ccccc3F)[C@H]2C1 (some centres not stated)	2.0
CSc1cccc(NC(=O)C2CCN(Cc3ccccc3)CC2)c1	5.1
CCOc1ccccc1CNC(=O)CCn1cccn1	-10.8
O=C(NC(=S)Nc1ccc(I)cc1Cl)c1cncc(Br)c1	6.7
CCN1CC=C2C(C#N)C(=N)C(C#N)(C#N)[C@H](c3ccc4c(c3)OCO4)[C@H]2C1 (some centres not stated)	-5.0
O=C(NCc1ccco1)c1ccccc1NC(=O)c1ccccc1C(=O)O	8.3
C/C(=N\NC(=O)Cc1cccs1)c1ccc(-n2ccnc2)cc1	0.1
Cc1c(Cl)cccc1N1C(=O)/C(=C/c2cn(CC(=O)O)c3ccccc23)C(=O)NC1=S	80.7*
O=C1NN(c2cccc(Cl)c2)C(=O)/C1=C\c1ccc(F)cc1	83.5*
Cn1nnnc1Sc1ccc([N+](=O)[O-])cc1Cl	-4.1
Cc1cc(C(=O)O)ccc1-c1ccc(/C=C2/SC(=O)N(C(C)C)C2=O)o1	63.9*
Cc1cccc(OCCCOc2ccc(Br)cc2/C=C2\C(=O)NN(c3ccccc3)C2=O)c1	57.3*
Cc1ccc(C(=O)O)c2c1N[C@@H](c1ccccc1F)[C@H]1CC=C[C@@H]21	33.0*
Cc1ccc(N2NC(=O)/C(=C/c3ccc4c(c3)n(C)c(=O)n4C)C2=O)cc1Cl	7.8
CC(=O)N1/C(=C/c2ccccc2O)C(=O)c2cc(Br)ccc21	6.7
Cc1ccc(S(=O)(=O)Nn2nnc3ccccc3c2=O)cc1	-1.0
CC(C)OC(=O)c1cccc(NC(=O)Cn2nnc3sc4c(c3c2=O)CCCC4)c1	4.6
O=C(CSc1nc(-c2ccccc2)cc(-c2ccccc2)n1)N1c2ccccc2Sc2ccccc21	2.1
SMILES	RBX1-CUL1 inh
O=C1NN(c2cccc(Cl)c2)C(=O)/C1=C/c1ccc(Cl)cc1	63.6*
O=[N+]([O-])c1ccc(-c2csc(N/N=C\c3ccccc3Cl)n2)cc1	-9.2
COc1ccccc1NC(=O)COc1cccc2ccccc12	-0.4
CN1C(=O)N(C)C2(O)c3ccccc3C(=O)C12O (configuration not stated)	-8.1
O=C(/C=C/c1cc[n+](CC(=O)c2ccc3cccc4c3c2CC4)cc1)c1ccc2cccc3c2c1CC3	86.8*
CC1CCc2c(sc3nnn(Cc4cccc(C(=O)OC(C)C)c4)c(=O)c23)C1 (configuration not stated)	-4.1
O=C1NN(c2ccc(Cl)c(Cl)c2)C(=O)/C1=C/c1ccccc1	21.4
CCOC(=O)/C=C/c1csc(Br)c1Br	-8.7
O=C(Nc1cc2nc3ccccc3nc2cc1NC(=O)c1cccc([N+](=O)[O-])c1)c1cccc([N+](=O)[O-])c1	0.2
O=C1NN(c2cccc(F)c2)C(=O)/C1=C\c1ccccc1	-1.7
O=C1NN(c2ccc(I)cc2)C(=O)/C1=C\c1ccccc1O	-6.5
CC(/C=C1\SC(=S)N(NC(=O)c2cccc(O)c2)C1=O)=C\c1ccccc1	-4.6
CC(C)N1C(=O)/C(=C/c2ccc3c(c2)OCO3)C(=O)N(Cc2ccco2)C1=O	101.8*
CCN=C1CC=CC=C(C(=O)/C=C/c2cccc(OC)c2OC)C1=O	-3.1
COC(=O)c1ccccc1-c1ccc(/C=C2\C(=O)NN(c3ccc(Br)cc3)C2=O)o1	10.9
CCCN1CCC(NC(=O)Cc2ccc(Cl)c(Cl)c2)CC1	4.9
CC(C)OC(=O)c1ccc(Cn2nnc3sc4c(c3c2=O)CCCC4)cc1	44.1*
CC(=O)Nc1nnc(SCc2ccccc2Cl)s1	3.4
CC(C)NC(=O)C1CCN(c2nc3ccccc3nc2C(F)(F)F)CC1	0.6
Cc1cn2c(nc3c2c(=O)n(CCCc2ccccc2)c(=O)n3C)[nH]1	-1.7
CCOC(=O)c1ccc(N2C(=O)C3C4c5ccccc5C([N+](=O)[O-])(c5ccccc54)C3C2=O)cc1 (configuration not stated)	-1.3
COc1ccc(CNC(=O)CSc2nc3cc(C(F)(F)F)ccc3s2)cc1	2.1
Cc1cc(O)ccc1NC(=O)COc1cccc2ccccc12	2.8
CCN1C(=O)/C(=C/c2ccc(F)c(Br)c2)SC1=S	1.8
O=C(CSc1nnc(Cc2ccccc2)o1)Nc1ccc(Cl)c(Cl)c1	91.8*
COc1ccc(/C=C(\C)c2ccc(OC)cc2)cc1	-5.6
CC(C)(C)NC(=O)C1CCCN(C2CCN(c3nc4ccccc4o3)CC2)C1 (configuration not stated)	-4.4

Compound activity as filed in PubChem.
